In the library only some 5% were active in any assay of this set; here they are far more common.
USP2a inhib = qHTS Assay for Inhibitors of Ubiquitin-specific Protease USP2a. actives 0.1% (n = 60,000). Potency, µM (titrated, usually from 38.3 µM), for the others: top-dose activity change, negative = inhibition, usual class: inhibitors. AID 927, 2007. USP2a enzymatic assay, qHTS inhibition; note: nearly all actives have a fitted effect of over 60% in size
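Inhibition is measured in a cell-free coupled assay with 20 nM USP2 core, 20 nM Ub-PLA2 and 20 uM NBD C6-HPC, 2.5 h incubation. Activity normalized to NEM control.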
CRE Fsk mod = Cell signaling CRE-BLA (Fsk stim); AID 662, 2007; actives 2.5% (n = 71,000); Potency, µM (titrated, usually from 38.2 µM), for the others: at the highest dose activity change, negative = inhibition, hits mostly activators; CHO CRE-bla reporter (cAMP response element driving beta-lactamase), forskolin EC10, beta-lactamase ratio; active = well fitted activation curve with a large enough effect in the signal ratio, with a control signal flat, not every such curve was filed as active; inconclusive = small, poorly fitted or top-dose-only effect, or effect the other way, or a change in a side signal; the % refers to the signal ratio; note: % of control where 0% means no effect
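CHO CRE-bla cells, overnight plating in Opti-MEM with 0.5% dialyzed FBS; cpd titration + EC10 NKH 477, 3 h 37 °C; CCF4 2 h RT; ex 405/em 460 vs 530 ratio → %Activity, AC50.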
Casp7 inh = qHTS Assay for Allosteric/Competitive Inhibitors of Caspase-7; P55210; recombinant caspase-7, Ac-DEVD-AFC fluorescence rate; Potency, µM (series often up to 57.5 µM), for the others: at the highest dose activity change, negative = inhibition, usual class: inhibitors; actives 0.02% (n = 75,000); AID 889, 2007; active = well fitted inhibition curve with a large enough effect in the main read-out, with a control signal flat, not every such curve was filed as active; inconclusive = small, poorly fitted or top-dose-only effect, or a change in a side signal; note: % of control where 0% means no effect
Target sequence (P55210 24-198 limits assumed): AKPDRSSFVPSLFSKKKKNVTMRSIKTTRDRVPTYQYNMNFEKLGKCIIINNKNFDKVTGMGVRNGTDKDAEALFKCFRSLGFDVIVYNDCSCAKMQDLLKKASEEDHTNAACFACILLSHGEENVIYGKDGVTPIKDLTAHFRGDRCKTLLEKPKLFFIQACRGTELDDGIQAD
Target sequence (P55210 207-303 limits assumed): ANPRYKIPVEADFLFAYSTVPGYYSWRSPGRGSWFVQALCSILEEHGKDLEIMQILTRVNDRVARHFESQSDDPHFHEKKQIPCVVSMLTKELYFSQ
Caspase-1 inhib = qHTS Assay for Allosteric/Competitive Inhibitors of Caspase-1 | actives 0.03% (n = 75,000) | Potency, µM (highest dose often 57.5 µM), inactives show at the highest dose activity change, negative = inhibition, hits mostly inhibitors | Caspase-1 enzyme, Ac-WEHD-AFC fluorogenic rate | AID 900, 2007;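 note: plate controls were vehicle for no effect and no substrate for full effect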
Target sequence (P29466 120-297 limits assumed): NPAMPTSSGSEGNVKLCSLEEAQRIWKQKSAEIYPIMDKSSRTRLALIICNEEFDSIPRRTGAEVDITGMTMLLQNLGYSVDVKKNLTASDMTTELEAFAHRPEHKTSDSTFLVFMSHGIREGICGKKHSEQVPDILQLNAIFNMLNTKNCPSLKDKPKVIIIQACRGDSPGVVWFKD
Target sequence (P29466 317-404 limits assumed): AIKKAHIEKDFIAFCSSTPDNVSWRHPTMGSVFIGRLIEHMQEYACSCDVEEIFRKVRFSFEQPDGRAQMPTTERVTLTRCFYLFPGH
HEK293 cAMP ctrl = qHTS Assay for Agonists of the Thyroid Stimulating Hormone Receptor: Activators of Intracellular cAMP Concentrations in Parental HEK 293; actives 2.5% (n = 73,000); AID 938, 2007; parental HEK293 CNG cAMP sensor, membrane potential fluorescence; Potency, µM (series often up to 57.1 µM), for the others: top-dose activation, most hits filed as activators; note: % of control where 0% means no effect; nearly all actives have a fitted effect of over 55% in size
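Parental HEK 293 cells stably expressing a cAMP-gated CNG channel were loaded with membrane potential dye containing 100 uM RO 20-1724 for 60 min. Compound added for 30 min; depolarization read as fluorescence intensity at 590 nm.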
TSHR ag = qHTS Assay for Agonists of the Thyroid Stimulating Hormone Receptor. Thyrotropin receptor (Homo sapiens), P16473. HEK293-CNG-TSHR cells (CNG channel as cAMP sensor), membrane potential dye, cAMP. Potency, µM (highest dose often 57.1 µM), for the others: top-dose activation, most hits filed as activators. actives 0.48% (n = 73,000); active = well fitted activation curve with a large enough effect in the main read-out, with a control signal flat, not every such curve was filed as active; inconclusive = small, poorly fitted or top-dose-only effect, or a change in a side signal; inactive = no such curve, though single readings can be large or run the other way; % of control where 0% means no effect;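 note: the control signal comes from parental cells without the receptor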
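HEK 293 cells stably expressing TSHR and a modified CNG channel, with CNG-only parental cells as counterscreen, were preloaded 60 min at room temperature with membrane potential dye containing 100 uM RO 20-1724. Compound exposure was 30 min, and depolarization was read as fluorescence at 590 nm.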
* marks the source's active call; other numbers are inactive results; ? = inconclusive; · = not tested or not shown; [ ] = another dose, or the depositor's remark. Unless noted, calls come from the whole dose curve; as a rule, active = well fitted curve in the direction sought with a large enough effect; inconclusive = small, poorly fitted or top-dose-only effect, or another doubt; inactive = no such curve, though single readings can be large; an effect the other way counts as inactive or inconclusive. Potency is the fitted concentration of half-maximal effect.

SMILES	USP2a inhib	CRE Fsk mod	Casp7 inh	Caspase-1 inhib	HEK293 cAMP ctrl	TSHR ag
CCCCNC(=O)c1cc2c(=O)n3cccc(C)c3nc2n(Cc2ccncc2)c1=N	32.3%	3.16µM*	?	·	-8.7%	-12.5%
CCC1C(C#N)=C(N)OC2=C1C(=O)CC(C)(C)C2 (stereo unspecified)	-3.5%[7.66 µM]	?	1.1%	2.7%	-0.4%[11.4 µM]	·
OCCN(CO)CO	·	-3.0%[7.6 µM]	-1.9%[11.5 µM]	-1.7%[11.5 µM]	-5.2%[11.4 µM]	-0.3%[11.4 µM]
c1ccc(CCc2ccccc2-c2nc(-c3ccccn3)no2)cc1	?	?	-1.8%	-2.3%	25.1µM*	?
CCc1nc2c(c(=O)[nH]1)C1(CCCC1)Cc1ccccc1-2	·	?	-3.4%	-3.0%	8.1%	-13.5%
COc1ccc(-c2noc(-c3ccccc3C(=O)Nc3cccc(OC)c3)n2)cc1	26.5%	5.5%	-1.4%	-1.3%	12.6µM*	?
COC(=O)C/C=C/C(C)C(OCc1cccc(-c2ccccc2)c1)C1CCCCC1 (stereo unspecified)	·	·	0.6%[11.5 µM]	0.5%[11.5 µM]	5.9%[11.4 µM]	0.0%[11.4 µM]
CCCCNN	·	0.2%[7.6 µM]	-0.4%[11.5 µM]	-2.3%[11.5 µM]	1.0%[11.4 µM]	-6.4%[11.4 µM]
NC(=O)N/N=C1\CC[C@H](O)C[C@@H]1CC(=O)O	·	2.8%[7.6 µM]	0.3%[11.5 µM]	-3.4%[11.5 µM]	24.6%[11.4 µM]	-2.5%[11.4 µM]
NC(=O)c1cnn2c(C(F)(F)F)cc(-c3ccc(F)cc3)nc12	·	10µM*	-1.1%	-1.1%	-4.8%	7.9%
CC(=O)N1[C@H](Cc2ccccc2)C=C[C@]1(C)C(=O)NCc1cc(F)cc(C(F)(F)F)c1	·	0.9%	-1.4%	3.7%	?	?
O=c1oc2ccccc2n1CCn1c2ccccc2c2nc3ccccc3nc21	10µM*	7.7%	-9.1%	-14.4%	7.94µM*	?
COc1cc(C2N(c3ccccc3)CCN2c2ccccc2)ccc1OC(C)=O	0.6%	?	-2.9%	-3.6%	6.6%	3.16µM*
Cc1cccc(-n2nnnc2SCn2nnc3ccccc3c2=O)c1	-10.7%	4.0%	6.0%	0.5%	25.1µM*	?
CCOc1ncccc1C(=O)NCC1COc2ccccc2O1 (stereo unspecified)	12.4%	3.98µM*	-0.2%	1.9%	?	?
CN(C)c1ncc2nc(CCc3ccccc3)c(=O)n(-c3ccccc3)c2n1	48.9%	5.01µM*	?	·	?	?
Nc1nc(N2CCOCC2)nc2ccccc12	5.4%	?	0.6%	-1.1%	-15.5%	4.9%
O=C(CSc1nc2ccccc2s1)N1CCN(C(=O)c2ccco2)CC1	6.6%	-7.7%	-0.4%	1.2%	0.9%	4.3%
CCCCCCC1C(C#N)=C(N)OC2=C1C(=O)CC(C)(C)C2 (stereo unspecified)	·	10µM*	-4.1%	-3.8%	10.8%	9.6%
CN1CCN(c2ncc3ncc(=O)n(Cc4ccc(F)cc4)c3n2)CC1	10.5%	15.1%	-28.4%	?	25.0%	·
COC(=O)c1c(-c2cccs2)csc1NC(=O)CN1CCOCC1	4.1%	3.16µM*	-1.6%	-3.3%	?	?
C=CCOC(=O)C(C(C)=O)C(NC(=O)OC)c1cccc(C)c1 (stereo unspecified)	·	·	0.6%[11.5 µM]	-1.1%[11.5 µM]	-3.9%[11.4 µM]	-1.8%[11.4 µM]
CN1CCN(C(=O)c2cnn3c(C(F)(F)F)cc(-c4ccc5c(c4)OCO5)nc23)CC1	6.2%	0.5%	-2.5%	-6.3%	12.0%	15.2%
C[N+](C)(C)c1ncnc2c1ncn2[C@@H]1CCCCO1	·	4.7%[7.6 µM]	-3.0%[11.5 µM]	2.1%[11.5 µM]	-7.3%[11.4 µM]	4.0%[11.4 µM]
NCCSCc1ccccc1Cl	·	2.2%[7.6 µM]	0.0%[11.5 µM]	-0.9%[11.5 µM]	7.7%[11.4 µM]	-4.9%[11.4 µM]
SMILES	USP2a inhib	CRE Fsk mod	Casp7 inh	Caspase-1 inhib	HEK293 cAMP ctrl	TSHR ag
C=C(C)CC1(c2ccccc2)Oc2ccccc2-c2nc3cc(Cl)c(Cl)cc3nc21 (stereo unspecified)	·	·	-3.0%[11.5 µM]	-2.8%[11.5 µM]	-3.1%[11.4 µM]	-4.3%[11.4 µM]
Cc1cccc(N2CCN(C(=O)c3cc4c(C)nc5ccccc5c4o3)CC2)c1C	·	?	-2.2%	0.5%	?	?
O=c1[nH]c2ccccc2c2nc3ccccn3c12	-3.1%	10µM*	1.5%	-1.3%	-0.1%	-2.1%
Cc1cccn2c(=O)c3cc(C(=O)NCc4cccnc4)c(=N)n(C(C)C)c3nc12	10.5%	12.6µM*	?	·	-37.3%	?
Cc1cn([C@H]2C=C[C@H](CO)O2)c(=O)[nH]c1=O	·	2.6%	·	·	2.1%	2.1%
CCCn1c(SCCc2ccccc2)nc2c1c(=O)[nH]c(=O)n2C	-6.8%	?	1.7%	-5.2%	24.8%	14.3%
CSc1c(C#N)c(N)c(C#N)c2c1COC(C)(C)C2	0.5%	3.98µM*	-12.2%	-5.6%	21.5%	13.8%
COc1ccc(-c2csc(N3CCN(C(=O)c4ccco4)CC3)n2)cc1	·	?	-5.3%	-4.9%	4.4%	6.2%
CCn1c(=O)c2c(n3cnnc13)-c1ccccc1CC21CCCCC1	1.9%	3.16µM*	-1.6%	-1.5%	-0.2%	13.0%
O=C(c1ccco1)N1CCN(S(=O)(=O)c2ccc(S(=O)(=O)NC3CCCC3)cc2)CC1	13.6%	12.1%	0.0%	-1.9%	?	?
O=C(OCc1c(Cl)nc2sccn12)c1cc2c(s1)CCCC2	-4.9%	?	0.2%	0.3%	12.6µM*	?
N#C/C(=C\Nc1ccccn1)C(=O)C1CC1	·	0.5%[7.6 µM]	-0.2%[11.5 µM]	-2.7%[11.5 µM]	5.3%[11.4 µM]	-4.3%[11.4 µM]
CN1CCN(c2ncc3nc(-c4ccc(Cl)cc4)c(=O)n(C)c3n2)CC1	95.1%	?	?	·	8.3%	-9.1%
CCCCCC[C@@H]([C@H](C)O)n1cnc2c(N)ncnc21	0.4%	5.7%	1.6%	2.3%	31.6µM*	?
Cc1cc(N2CCOCC2)nc2cc(O)ccc12	·	?	?	·	6.31µM*	?
c1ccc2c(c1)nnn2CN1CCOCC1	·	1.3%[7.6 µM]	0.6%[11.5 µM]	-0.7%[11.5 µM]	5.2%[11.4 µM]	2.1%[11.4 µM]
COc1ccc(OCCSc2nnc3sc4ccccc4n23)cc1	-7.0%	0.501µM*	-0.5%	-2.4%	21.8%	16.0%[11.4 µM]

Assay outcomes: PubChem BioAssay, National Center for Advancing Translational Sciences (NCATS)
